# Hits are enriched below; roughly 3% of the tested compounds scored in any of these assays.
# esBAF inh: Bmi1 luciferase reporter increase in mESCs, primary screen, esBAF inhibitor project, mouse ES cells, Bmi1 luciferase knock-in, single point | 24 h; 100% = twice the neutral-well signal | reporter increase, % at 12.5 µM | 350,000 tested, 2% active; in the data active = activation above about 40%; inconclusive = no clear call, values can overlap the other calls;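 also: 0% = median of the plate's neutral control wells and 100% = double that signal; a rise in the Bmi1 reporter signal indicates esBAF inhibition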
# C2C12 statin: suppressors of statin myotoxicity in C2C12 myotubes, primary screen, cell-based, single point, plate reader. 330,000 tested, 0.78% active. C2C12 myotubes + simvastatin, ATP luminescence, 48 h; scaled: DMSO 0, geranylgeraniol control 100. rescue of ATP level, % at 7.49 µM. AID 602340, 2012;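 active = mean ATP rescue above about 67%, or every replicate alone reaching that limit, limit read from the data, passing the limit was not always enough; inconclusive = no clear call, values can overlap the other calls; inactive = mean under the limit and some replicate under it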;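 also: myotubes were challenged with 10 µM simvastatin during compound exposure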
# MITF TRPM1 HTS: activators of MITF-driven TRPM1 promoter reporter, primary screen, cell-based, SK-MEL-5, luciferase, single point | SK-MEL-5 TRPM1-promoter luciferase, 24 h; % of positive control, neutral wells = 0 | activation, % at 12.5 µM | 300,000 tested, 0.75% active | AID 588334, 2011;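 active = mean activation of at least 80% with every replicate also reaching 80%; inconclusive = mean reaches 80% but some replicate falls short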;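 also: 0% = neutral control wells and 100% = parthenolide positive control wells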
# Wnt bcat act: Wnt/beta-catenin pathway activators, primary screen, cell-based, plate reader, single point | activation, % at 9.35 µM | Wnt/beta-catenin reporter cell assay, activator | 300,000 tested, 1.2% active; in the data active = activation above about 30%, passing the limit was not always enough; inconclusive = no clear call, values can overlap the other calls;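 also: 0% = neutral control wells and 100% = positive control wells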
# Numbers without * were called inactive; ? = inconclusive; . = no result shown.
SMILES,esBAF inh,C2C12 statin,MITF TRPM1 HTS,Wnt bcat act
O=C(NCCc1ccc(F)cc1)Nc1ccc2c(c1)OCO2,.,.,20,48*
Cc1cccc(NC(=O)c2cc(-c3cc(C)ccc3O)n[nH]2)c1,12,-19,?,?
COc1cccc(CC2CC(=O)N(CCc3ccc4c(c3)OCO4)C2=O)c1 (stereo unspecified),1,12,-5,.
Cc1nc2ccc(NC(=O)Cc3cccs3)cc2s1,71*,11,88*,61*
COc1ccc(C(=O)c2nc3c(n2O)CCCC3)cc1OC,-8,122*,-6,-1
O=C(COC(=O)c1cccs1)c1ccc2ccccc2c1,42*,.,.,32*
O=C(/C=C/c1ccc2c(c1)OCO2)Nc1nc2ccc(F)cc2s1,56*,7,87*,34*
COc1ccc(CN(C)C[C@@H]2Oc3c(NC(=O)Nc4c(C)noc4C)cccc3C(=O)N([C@H](C)CO)C[C@H]2C)cc1,-3,-3,.,.
O=C(Nc1ccn(Cc2ccc(Cl)cc2)n1)c1ccccc1,56*,12,?,35*
N=C1C(c2nc3ccccc3s2)=C(O)CN1Cc1ccccc1,48*,-149,30,.
Cc1cc(=O)oc2cc(NC(=O)c3ccccc3C(=O)O)ccc12,-5,9,2,0
COc1ccc2c(ccc[n+]2[O-])c1,2,5,-2,-3
Cc1ccc(NC(=O)C(=O)NCCCN2CCCC2=O)c(C)c1,40,0,31,2
O=C(OCCc1cc2ccccc2c(=O)o1)c1cccs1,75*,-10,93*,0
Cc1ccc(NCc2ccccc2O)cc1,49*,-1,56,.
Oc1ccc(-c2csc(NCc3ccco3)n2)cc1,49*,-1,.,-2
Cc1nn(-c2ccccc2)nc1C(=O)NN,4,2,0,36*
COc1ccc(C)cc1NC(=O)C1CCCN1S(=O)(=O)c1ccccc1F (stereo unspecified),4,9,-2,62*
CN1c2ccccc2C(=O)/C(=C\Nc2ncccn2)S1(=O)=O,.,.,.,2
CCOC(=O)c1c(SCC(=O)Nc2nccs2)nc(C)c(C)c1C,50*,-8,52,14
N#C[C@H]1[C@@H](c2ccc(-c3ccc(F)cc3)cc2)[C@H](CO)N1C(=O)Cc1ccccc1,3,-25,.,.
Clc1cccc(Nc2nc(-c3cccnc3)cs2)c1,78*,-39,43,0
Cc1cccc(C#CC2=CC(=O)CC(C)(C)C2)c1,31,16,.,-2
COC(=O)c1c(-c2ccccc2)c[nH]c1C,51*,-6,59,24
COc1ccc2oc(=O)c(-c3nnc(NCc4ccco4)s3)cc2c1,33,103*,2,?
SMILES,esBAF inh,C2C12 statin,MITF TRPM1 HTS,Wnt bcat act
COc1ccc(CC(C)N2CCN(Cc3ccccc3)CC2)c(OC)c1 (stereo unspecified),-8,96*,-1,-2
CCCC#Cc1ccc2c(c1)O[C@@H](CN(C)C(=O)C1CC1)[C@H](C)CN([C@@H](C)CO)S2(=O)=O,0,2,.,.
COc1cccc(OCc2cc(C(=O)N(Cc3nccn3C)C(C)C)no2)c1,3,-4,7,-1
Cc1ccc(OCC(=O)Nc2ccc(Cl)cc2)c([N+](=O)[O-])n1,63*,3,110*,41*
CC(C)c1cc2cc3ccc(=O)oc3cc2o1,52*,-11,94*,-2
C[C@@H]1CCCCO[C@@H](CN(C)S(=O)(=O)c2ccc(F)cc2)[C@H](C)CN([C@H](C)CO)C(=O)c2cc(NC(=O)Nc3ccc(F)cc3)ccc2O1,11,.,.,.
C[C@@H]1CCCCO[C@@H](CN(C)Cc2ccc(C(=O)O)cc2)[C@@H](C)CN([C@@H](C)CO)C(=O)c2cc(NS(=O)(=O)c3ccc(F)cc3)ccc2O1,-6,.,.,.
COCCCNC(=O)c1c(NC(=O)c2cccs2)sc2c1CCCC2,-3,-11,.,-7
COc1ccc(C#Cc2ccc([C@@H]3[C@H](CO)N4CCCCN(C(=O)Nc5cccc(F)c5)C[C@@H]34)cc2)cc1,-11,-29,.,.
O=C(NCC1CCCO1)c1ccc(/C=N/O)nc1 (stereo unspecified),1,11,.,-1
C[C@H](CO)N1C[C@H](C)[C@H](CN(C)C(=O)CN(C)C)Oc2cc(-c3ccncc3)ccc2S1(=O)=O,5,-8,.,.
C/C=C/c1ccc([C@@H]2[C@@H](CO)N(C(=O)C3CCC3)[C@H]2CN(CC)C(=O)CC)cc1,-3,5,.,.
C[C@@H](NC(=O)C[C@@H]1C=C[C@H](NC(=O)C2CCC2)[C@H](CO)O1)c1ccccc1,1,-7,.,.
C/C(=N\Nc1ccc([N+](=O)[O-])cc1)c1cccc(N)c1,85*,-46,108*,26
Cc1cccc(NC(=O)c2ccccc2O)c1C,.,.,25,23
N#Cc1nc(-c2ccc(Cl)cc2)oc1NCCc1ccccn1,24,16,27,36*
COc1ccc(-c2nnc(-c3ccccc3O)o2)cc1,4,-3,56,44*
Cc1cc(C)cc(NC(=O)c2ccc3c(c2)CCN3S(C)(=O)=O)c1,12,-4,22,3
Fc1ccc(-c2nc3ccc(Br)cn3c2Cc2ccccc2C(F)(F)F)cc1,39,19,.,13
O=C(Nc1nc2c(s1)CCCC2)c1cccs1,-12,-31,45,.
Cc1c(/C(O)=C2/C(=O)C(=O)N(Cc3cccnc3)C2c2cccs2)cnn1-c1ccccc1 (stereo unspecified),46*,.,53,-3
CCOC(=O)c1ccc(NC(=O)CC2NCCNC2=O)cc1 (stereo unspecified),2,-9,7,0
COc1cccc2sc3ccc(C#Cc4ccc(N)cc4)cc3c(=O)c12,61*,5,102*,37*
CN(C)C(=O)C[C@H]1CC[C@@H]2[C@H](COC[C@H](O)CN2CC2CCCC2)O1,-2,9,.,.
CO[C@H]1CN(C)C(=O)c2ccc(NC(=O)Nc3ccccc3)cc2OC[C@@H](C)N(C(=O)CN(C)C)C[C@H]1C,13,-219,.,.
SMILES,esBAF inh,C2C12 statin,MITF TRPM1 HTS,Wnt bcat act
O=C(Nc1ccc(Cl)cc1)N[C@@H]1CC[C@@H](CCn2cc(C3(O)CCCC3)nn2)O[C@H]1CO,-3,17,.,.
O=[N+]([O-])c1cc(-c2cnc3ccccc3n2)ccc1Oc1ccc(Br)cc1,44*,0,.,.
COc1ccc(N2CCN(c3cnc4ccccc4n3)CC2)cc1,53*,5,97*,10
c1ccc(-c2cn(CC3CCCCC3)nn2)cc1,65*,5,45,32*
CO[C@H](CN(C)S(=O)(=O)c1ccc(Cl)cc1)[C@@H](C)CN([C@@H](C)CO)S(=O)(=O)c1cccc(Cl)c1,-1,12,.,.
Cc1ccc(C(=O)Nc2nnc(COCCO)s2)cc1,50*,-4,.,0
O=C(CSc1nnc(-c2ccc(O)cc2)n1Cc1ccco1)c1cccs1,3,11,.,.

# Screening results as filed in PubChem BioAssay.
